These results are taken from the supplement of paper PMC10849652.

Of roughly 7,900 targets only a part is listed; those with a hit were picked by preference. About 0.6% of all pairs of compound and target were hits. Unmarked numbers belong to inactive results.

Sequence of UniProt Q16537 (Q16537 whole entry, looked up): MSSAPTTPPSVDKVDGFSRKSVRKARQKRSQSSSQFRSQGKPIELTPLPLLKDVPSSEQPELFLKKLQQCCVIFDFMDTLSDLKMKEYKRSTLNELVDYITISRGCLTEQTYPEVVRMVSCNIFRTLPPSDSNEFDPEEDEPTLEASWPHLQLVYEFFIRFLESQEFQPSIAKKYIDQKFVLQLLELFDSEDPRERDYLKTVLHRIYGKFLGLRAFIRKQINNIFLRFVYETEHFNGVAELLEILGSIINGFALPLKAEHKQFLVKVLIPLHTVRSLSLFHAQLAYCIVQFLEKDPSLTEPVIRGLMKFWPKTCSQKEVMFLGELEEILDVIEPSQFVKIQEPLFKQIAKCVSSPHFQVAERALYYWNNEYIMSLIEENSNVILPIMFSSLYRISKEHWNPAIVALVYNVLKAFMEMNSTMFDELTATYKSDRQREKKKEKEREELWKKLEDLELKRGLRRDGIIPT
Sequence of UniProt O43395 (O43395 whole entry, looked up): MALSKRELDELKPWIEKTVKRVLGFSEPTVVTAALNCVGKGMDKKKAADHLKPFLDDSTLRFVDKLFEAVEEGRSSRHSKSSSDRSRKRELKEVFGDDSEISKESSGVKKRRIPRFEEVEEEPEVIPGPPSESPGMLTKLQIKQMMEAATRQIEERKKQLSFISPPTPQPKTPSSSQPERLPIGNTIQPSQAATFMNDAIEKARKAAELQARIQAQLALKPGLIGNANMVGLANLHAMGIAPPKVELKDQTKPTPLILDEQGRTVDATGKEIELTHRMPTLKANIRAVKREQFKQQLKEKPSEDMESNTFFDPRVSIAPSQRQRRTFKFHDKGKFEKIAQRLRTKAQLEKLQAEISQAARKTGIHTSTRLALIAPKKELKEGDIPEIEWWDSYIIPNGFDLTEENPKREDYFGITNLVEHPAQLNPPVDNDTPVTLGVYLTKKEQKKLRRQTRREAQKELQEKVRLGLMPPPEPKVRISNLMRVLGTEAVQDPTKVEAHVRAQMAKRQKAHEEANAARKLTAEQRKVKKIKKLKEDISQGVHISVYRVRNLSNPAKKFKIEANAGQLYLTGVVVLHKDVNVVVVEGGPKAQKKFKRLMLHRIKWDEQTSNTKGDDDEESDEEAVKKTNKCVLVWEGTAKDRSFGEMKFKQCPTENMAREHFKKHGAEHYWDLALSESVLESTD
Sequence of UniProt O15067 (O15067 whole entry, looked up): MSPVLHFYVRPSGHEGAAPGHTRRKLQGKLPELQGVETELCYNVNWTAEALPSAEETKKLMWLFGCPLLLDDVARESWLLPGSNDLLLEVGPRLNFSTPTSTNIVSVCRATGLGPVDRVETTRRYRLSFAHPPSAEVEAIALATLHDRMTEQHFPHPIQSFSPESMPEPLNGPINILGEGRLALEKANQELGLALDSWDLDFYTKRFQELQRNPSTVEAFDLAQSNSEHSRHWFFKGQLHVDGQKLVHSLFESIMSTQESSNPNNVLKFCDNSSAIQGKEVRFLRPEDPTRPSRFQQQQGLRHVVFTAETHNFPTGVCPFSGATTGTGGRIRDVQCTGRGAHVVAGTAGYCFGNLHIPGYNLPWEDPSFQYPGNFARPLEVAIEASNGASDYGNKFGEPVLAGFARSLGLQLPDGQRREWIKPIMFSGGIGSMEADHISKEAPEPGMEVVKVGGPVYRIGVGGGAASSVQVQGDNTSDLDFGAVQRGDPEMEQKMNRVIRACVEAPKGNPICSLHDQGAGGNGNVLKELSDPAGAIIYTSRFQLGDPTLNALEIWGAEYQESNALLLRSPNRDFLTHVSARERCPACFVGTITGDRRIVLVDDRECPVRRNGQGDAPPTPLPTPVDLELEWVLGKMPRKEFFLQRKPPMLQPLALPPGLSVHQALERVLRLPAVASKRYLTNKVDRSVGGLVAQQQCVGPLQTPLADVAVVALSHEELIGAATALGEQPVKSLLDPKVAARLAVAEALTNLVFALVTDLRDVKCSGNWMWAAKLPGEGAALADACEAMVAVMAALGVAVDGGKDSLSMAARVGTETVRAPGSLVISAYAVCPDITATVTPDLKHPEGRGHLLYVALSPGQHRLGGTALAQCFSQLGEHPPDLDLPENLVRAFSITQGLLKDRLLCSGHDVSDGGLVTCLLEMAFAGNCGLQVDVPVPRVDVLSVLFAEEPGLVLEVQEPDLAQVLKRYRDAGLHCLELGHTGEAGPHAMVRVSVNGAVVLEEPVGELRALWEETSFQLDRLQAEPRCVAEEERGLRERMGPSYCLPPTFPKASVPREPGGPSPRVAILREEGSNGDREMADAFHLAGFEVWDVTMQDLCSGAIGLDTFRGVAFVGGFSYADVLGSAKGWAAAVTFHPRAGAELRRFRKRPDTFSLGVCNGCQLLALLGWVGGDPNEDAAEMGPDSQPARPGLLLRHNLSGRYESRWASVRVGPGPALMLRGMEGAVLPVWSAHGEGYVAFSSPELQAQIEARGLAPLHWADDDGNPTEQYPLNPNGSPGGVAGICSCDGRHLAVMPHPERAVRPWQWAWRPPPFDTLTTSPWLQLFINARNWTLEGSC
Sequence of UniProt O15530 (O15530 whole entry, looked up): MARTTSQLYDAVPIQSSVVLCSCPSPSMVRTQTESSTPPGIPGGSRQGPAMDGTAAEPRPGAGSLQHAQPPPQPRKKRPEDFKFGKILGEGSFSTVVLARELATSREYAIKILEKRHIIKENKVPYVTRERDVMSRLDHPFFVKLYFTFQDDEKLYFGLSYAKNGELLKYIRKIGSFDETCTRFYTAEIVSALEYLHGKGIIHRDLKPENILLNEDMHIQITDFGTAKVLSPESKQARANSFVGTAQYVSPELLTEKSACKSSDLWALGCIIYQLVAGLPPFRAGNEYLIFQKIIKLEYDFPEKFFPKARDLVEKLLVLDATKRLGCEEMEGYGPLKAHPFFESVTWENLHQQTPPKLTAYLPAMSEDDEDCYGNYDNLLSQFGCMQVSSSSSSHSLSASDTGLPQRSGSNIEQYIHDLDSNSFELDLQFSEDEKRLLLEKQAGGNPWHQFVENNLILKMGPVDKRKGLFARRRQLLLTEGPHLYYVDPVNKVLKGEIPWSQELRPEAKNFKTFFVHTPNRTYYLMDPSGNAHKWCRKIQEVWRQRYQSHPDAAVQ
Sequence of UniProt O95602 (O95602 whole entry, looked up): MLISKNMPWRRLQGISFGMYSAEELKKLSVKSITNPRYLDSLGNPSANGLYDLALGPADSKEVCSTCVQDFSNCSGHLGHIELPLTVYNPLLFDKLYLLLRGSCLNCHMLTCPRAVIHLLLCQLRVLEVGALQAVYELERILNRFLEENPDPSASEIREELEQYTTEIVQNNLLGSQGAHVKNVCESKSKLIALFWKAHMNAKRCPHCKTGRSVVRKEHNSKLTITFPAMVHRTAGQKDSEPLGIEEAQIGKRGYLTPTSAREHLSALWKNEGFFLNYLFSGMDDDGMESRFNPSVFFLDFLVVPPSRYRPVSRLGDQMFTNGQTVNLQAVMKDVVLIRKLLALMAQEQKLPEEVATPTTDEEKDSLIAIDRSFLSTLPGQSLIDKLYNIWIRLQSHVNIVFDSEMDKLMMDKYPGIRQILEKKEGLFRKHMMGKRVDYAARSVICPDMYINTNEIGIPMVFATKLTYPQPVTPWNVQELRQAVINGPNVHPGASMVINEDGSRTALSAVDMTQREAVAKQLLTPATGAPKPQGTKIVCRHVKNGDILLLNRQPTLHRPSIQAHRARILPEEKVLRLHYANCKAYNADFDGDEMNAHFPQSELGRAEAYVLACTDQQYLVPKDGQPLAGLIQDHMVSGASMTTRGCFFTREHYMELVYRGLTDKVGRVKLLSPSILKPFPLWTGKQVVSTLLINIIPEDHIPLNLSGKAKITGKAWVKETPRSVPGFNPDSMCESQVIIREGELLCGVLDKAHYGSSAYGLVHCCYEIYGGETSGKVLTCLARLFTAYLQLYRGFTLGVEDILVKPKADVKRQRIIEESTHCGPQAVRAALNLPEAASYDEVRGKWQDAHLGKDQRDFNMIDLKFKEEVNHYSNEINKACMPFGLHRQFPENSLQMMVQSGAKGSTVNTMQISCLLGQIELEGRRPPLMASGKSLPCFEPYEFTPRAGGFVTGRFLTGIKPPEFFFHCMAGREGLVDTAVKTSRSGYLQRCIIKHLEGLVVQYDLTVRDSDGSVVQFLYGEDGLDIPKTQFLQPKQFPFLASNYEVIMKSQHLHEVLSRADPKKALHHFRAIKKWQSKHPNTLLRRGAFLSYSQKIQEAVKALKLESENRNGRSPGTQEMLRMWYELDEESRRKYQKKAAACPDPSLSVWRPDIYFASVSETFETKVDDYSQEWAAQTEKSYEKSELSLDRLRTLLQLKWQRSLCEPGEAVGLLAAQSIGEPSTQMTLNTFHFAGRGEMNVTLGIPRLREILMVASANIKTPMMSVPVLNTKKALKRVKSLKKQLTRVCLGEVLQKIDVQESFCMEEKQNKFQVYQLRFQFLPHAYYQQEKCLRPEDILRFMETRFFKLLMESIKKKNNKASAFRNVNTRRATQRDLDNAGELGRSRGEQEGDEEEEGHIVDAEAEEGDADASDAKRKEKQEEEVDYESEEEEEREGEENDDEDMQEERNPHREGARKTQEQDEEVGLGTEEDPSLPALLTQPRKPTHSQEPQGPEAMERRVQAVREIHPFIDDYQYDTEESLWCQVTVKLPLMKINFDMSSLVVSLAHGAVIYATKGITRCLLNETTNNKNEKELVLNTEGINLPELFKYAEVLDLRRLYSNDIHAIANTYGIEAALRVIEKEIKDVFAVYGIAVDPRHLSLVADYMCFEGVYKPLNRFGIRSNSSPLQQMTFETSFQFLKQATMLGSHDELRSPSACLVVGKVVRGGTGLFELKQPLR
Sequence of UniProt Q9Y244 (Q9Y244 whole entry, looked up): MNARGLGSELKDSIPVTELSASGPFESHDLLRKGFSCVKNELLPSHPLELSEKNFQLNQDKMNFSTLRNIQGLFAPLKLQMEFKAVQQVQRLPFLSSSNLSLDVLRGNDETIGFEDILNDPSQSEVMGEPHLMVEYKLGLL
Sequence of UniProt Q9Y2Y1 (Q9Y2Y1 whole entry, looked up): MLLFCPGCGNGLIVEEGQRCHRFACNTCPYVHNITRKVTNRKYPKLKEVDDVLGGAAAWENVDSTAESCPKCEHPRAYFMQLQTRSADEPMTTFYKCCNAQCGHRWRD

Compound in the first assay: CC[C@H](C)N1C=C(C2=C(C=C(C=C21)C3=CN=C(C=C3)N4CCNCC4)C(=O)NCC5=C(C=C(NC5=O)C)C)C
Description: log2 fold change, soluble protein after heating vs DMSO (PISA); higher = thermal stabilisation; K562 cells, 10 uM, 30 min; active = over 0.2 and 3.5 SD of the protein, either way, in both replicates (recomputed). A digest of the protocol: (§1)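 K562 cells at 2×10^6 cells/mL were treated with 10 μM compound for 30 min. Aliquots were heated for 3 min across 48°C-58°C, pooled, and extracted in PBS with 0.5% NP-40 at 4°C; soluble protein was the supernatant after 21,000xg for 90 min. Soluble protein was quantified by TMTpro 16plex LC-MS/MS with channel sums equalised, and reported as log2 fold change in thermal stability against DMSO controls, with values from duplicates.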
On to PYGL (UniProt P06737), for which the log2 fold change is 0.008.
With POTEI (UniProt P0CG38), the log2 fold change is -0.043.
On to POLR1A (UniProt O95602), for which the log2 fold change is -0.26.
With POMP (UniProt Q9Y244), the log2 fold change is 0.008.
For the target PPP2R5E (UniProt Q16537), the log2 fold change is -0.025.
Take PSMA3 (UniProt P25788): the log2 fold change was -0.025.
For the target PRPF3 (UniProt O43395), the log2 fold change was 0.069.
On to PNPLA8 (UniProt Q9NP80), for which the log2 fold change is -0.07.
On to PRMT3 (UniProt O60678), for which the log2 fold change was 0.039.
For PRIM2 (UniProt P49643), the log2 fold change was 0.147.
PFAS (UniProt O15067): the log2 fold change is 0.113.
For PARL (UniProt Q9H300), the log2 fold change is -0.009.
As for PDPK1 (UniProt O15530), the log2 fold change was 0.034.
Regarding PTPA (UniProt Q15257), the log2 fold change was -0.012.

Compound in another assay: CC[C@H](C)[C@@H](C(=O)N[C@@H]([C@@H](C)O)C(=O)N[C@@H](CC(C)C)C(=O)[C@]1(CO1)C)NC(=O)[C@H]([C@@H](C)CC)N(C)C(=O)C [epoxomicin]
Described as above. A digest of the protocol: as §1
Regarding PYGB (UniProt P11216), the log2 fold change was -0.045.
For PLCB3 (UniProt Q01970), the log2 fold change is 0.009.
Consider POLR2M (UniProt P0CAP2), for which the log2 fold change is -0.018.
On to PEX16 isoform 2 (UniProt Q9Y5Y5), for which the log2 fold change was -0.024.
On to PTPA (UniProt A6PVN8), for which the log2 fold change was 0.053.
Still for that read-out and setting: under PARN (UniProt O95453) stands 0.051; under PKM (UniProt P14618), 0.001; under PRIM1 (UniProt P49642), 0.088.
With PCK2 (UniProt Q16822), the log2 fold change is 0.059.
On to POLR2G (UniProt P62487), for which the log2 fold change was 0.054.
Turning to PTDSS1 (UniProt P48651), the log2 fold change was -0.035.
On to PHKA2 (UniProt P46019), for which the log2 fold change is 0.071.
PISD (UniProt Q9UG56): the log2 fold change is -0.002.
On the same count and under the same terms, for PIP4P1 isoform 2 (UniProt Q86T03) the value was 0.008.
On to PGGT1B (UniProt P53609), for which the log2 fold change is -0.011.
With PCLAF (UniProt Q15004), the log2 fold change is 0.185.
Regarding POLR3K (UniProt Q9Y2Y1), the log2 fold change was 0.067.
As to POLR2K (UniProt P53803), the log2 fold change is -0.032.
On to PCBP1 (UniProt Q15365), for which the log2 fold change is 0.025.
Turning to PCNT (UniProt O95613), the log2 fold change is -0.177.
For PTGR2 (UniProt Q8N8N7), the log2 fold change is -0.006.
With PLIN2 (UniProt Q99541), the log2 fold change is 0.153.
As for PDCD6 (UniProt O75340), the log2 fold change is 0.031.
Take PYGL (UniProt P06737): the log2 fold change was -0.02.
Still for that read-out and setting: under POTEI (UniProt P0CG38) stands -0.039; under POLR1A (UniProt O95602), -0.037.
Take POMP (UniProt Q9Y244): the log2 fold change is 0.581 (active).
Still for that read-out and setting: for PPP2R5E (UniProt Q16537) the value was -0.034; for PSMA3 (UniProt P25788), -0.169.
Regarding PRPF3 (UniProt O43395), the log2 fold change was 0.069.
Still for that read-out and setting: under PNPLA8 (UniProt Q9NP80) stands 0.112; under PRMT3 (UniProt O60678), 0.033; under PRIM2 (UniProt P49643), 0.02.
For the target PFAS (UniProt O15067), the log2 fold change is -0.016.
With PARL (UniProt Q9H300), the log2 fold change was -0.076.
PDPK1 (UniProt O15530): the log2 fold change is 0.055.
For PTPA (UniProt Q15257), the log2 fold change is 0.051.

Compound in another assay: CCn1c(C(=O)N(C2CC2)C2CC2)cc2c3c(ncn3C)c(Nc3cc(C)n(C)n3)nc21
Described as above. A digest of the protocol:
as §1
PYGB (UniProt P11216): the log2 fold change was -0.203.
For the target PLCB3 (UniProt Q01970), the log2 fold change is 0.026.
POLR2M (UniProt P0CAP2): the log2 fold change was -0.022.
Turning to PEX16 isoform 2 (UniProt Q9Y5Y5), the log2 fold change was -0.041.
For PTPA (UniProt A6PVN8), the log2 fold change is 0.099.
Regarding PARN (UniProt O95453), the log2 fold change was -0.021.
Regarding PKM (UniProt P14618), the log2 fold change is -0.002.
Regarding PRIM1 (UniProt P49642), the log2 fold change was -0.072.
For the target PCK2 (UniProt Q16822), the log2 fold change was 0.016.
Turning to POLR2G (UniProt P62487), the log2 fold change is 0.06.
Still for that read-out and setting: for PTDSS1 (UniProt P48651) the value was -0.019.
As for PHKA2 (UniProt P46019), the log2 fold change was -0.047.
With PISD (UniProt Q9UG56), the log2 fold change was -0.029.
Still for that read-out and setting: under PIP4P1 isoform 2 (UniProt Q86T03) stands 0.009; under PGGT1B (UniProt P53609), 0.031.
Regarding PCLAF (UniProt Q15004), the log2 fold change was 0.012.
Turning to POLR3K (UniProt Q9Y2Y1), the log2 fold change was -0.061.
The same measure, in the same setting: for POLR2K (UniProt P53803) the value was 0.144.
As for PCBP1 (UniProt Q15365), the log2 fold change was -0.065.
As for PCNT (UniProt O95613), the log2 fold change was -0.105.
Take PTGR2 (UniProt Q8N8N7): the log2 fold change was 0.244.
Turning to PLIN2 (UniProt Q99541), the log2 fold change was -0.008.
On the same count and under the same terms, under PDCD6 (UniProt O75340) stands -0.005; under PYGL (UniProt P06737), -0.081.
Turning to POTEI (UniProt P0CG38), the log2 fold change is -0.026.
On to POLR1A (UniProt O95602), for which the log2 fold change is 0.063.
Still for that read-out and setting: under POMP (UniProt Q9Y244) stands -0.005.
As to PPP2R5E (UniProt Q16537), the log2 fold change is -0.009.
On to PSMA3 (UniProt P25788), for which the log2 fold change is 0.043.
In the case of PRPF3 (UniProt O43395), the log2 fold change is -0.05.
The same measure, in the same setting: under PNPLA8 (UniProt Q9NP80) stands -0.01; under PRMT3 (UniProt O60678), 0.005.
On to PRIM2 (UniProt P49643), for which the log2 fold change is -0.041.
PFAS (UniProt O15067): the log2 fold change is -0.218.
With PARL (UniProt Q9H300), the log2 fold change was 0.031.
As to PDPK1 (UniProt O15530), the log2 fold change is -0.035.
On to PTPA (UniProt Q15257), for which the log2 fold change is -0.017.
